Outcome and AC50 data for 28 compounds are collected here from PubChem BioAssay (EPA / NIEHS).

A word on the AC50: it is the concentration at which the activity in the assay is half-maximal.

Test [1] can be described thus: CCTE_Mundy_HCI_Cortical_NOG_NeuronCount: CCTE's Neurite Outgrowth Assay in rat cortical cells for Neuron Count, Mundy Lab (AID 2284236; active = hit-call score of the fitted dose curve at least 0.9, where 1 is the maximum;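 also: neurons counted by imaging betaIII-tubulin and Hoechst stained cortical cells; cells exposed to compound for about 48 hours before fixation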). Put shortly: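 Read-out: neuron number by high-content imaging of betaIII-tubulin (Alexa Fluor-488) and Hoechst-labelled rat primary cortical cells.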
A short description of test [2]: CCTE_Mundy_HCI_Cortical_NOG_BPCount: CCTE's Neurite Outgrowth Assay in rat cortical cells for Branch Point Count, Mundy Lab (AID 2284237).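 As to AC50: branch points counted about two days after chemical exposure.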 The method in brief:
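Measured 50.33 h after dosing, this morphology endpoint uses rat primary cortical cultures labelled for betaIII-tubulin. Branch points are quantified by high-content imaging, with DMSO as negative control and baseline.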

Test [3] is described as follows: UKN2_HCS_IMR90_cell_viability: Viability Assessment in the University of Konstanz (UKN) Leist Lab Neural Crest Cell Migration Assay in human induced IMR90 Pluripotent Stem Cells (UKN2) (AID 2284233).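 Also: viability of neural crest cells differentiated from IMR90 iPSC measured by calcein-AM fluorescence imaging; cells exposed to compound for 24 h after a 24 h migration phase.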 The method in brief:
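Neural crest cells derived from IMR90 iPSC migrate into a stopper-free zone for 24 h in EGF/FGF medium, then are exposed to compound for 24 h. Viability assessed by calcein-AM and Hoechst staining with high-content imaging, fitted bidirectionally versus DMSO.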

A short description of test [4]: UKN4_HCS_LUHMES_cell_viability: Viability Assessment in the University of Konstanz (UKN) Leist Lab Neurite Outgrowth Assay in human LUHMES cells (UKN4) (AID 2284232). The method in brief: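 LUHMES precursors differentiated 2 days, replated at 30000 cells/well without cAMP/GDNF, then compound-treated 24 h. Viability from Hoechst H-33342 and calcein-AM live staining (30 min) by high-content fluorescence imaging; bidirectional fit versus DMSO.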

Read-out in test [5]: Tumor necrosis factor (Homo sapiens) (UniProt P01375)
Nature of the test: BSK_BT_xTNFa: BioMAP Diversity Plus: BT Assay for Tumor necrosis factor alpha (TNF-alpha) Biomarker Activity (AID 2284230). The conditions noted are these: primary human B cells with PBMC. Put shortly: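 Human primary co-culture of B cells and peripheral blood mononuclear cells; TNF-alpha in supernatant, 24 h post-dose, Luminex multiplex; DMSO = baseline.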

Read-out in test [6]: Vascular cell adhesion molecule 1 (VCAM1), VCAM1 (gene 7412)
Nature of the test: BSK_MyoF_VCAM1: BioMAP Diversity Plus: MyoF Assay for Vascular cell adhesion molecule 1 (VCAM1) Biomarker Activity (AID 2284231). The conditions noted are these: primary human lung fibroblasts. The method in brief:
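VCAM-1 levels, lung fibroblasts, ELISA, 24 h exposure, increase scored relative to DMSO.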

Read-out in test [7]: Collagen I, COL1A1 (gene 1277)
Nature of the test: BSK_MyoF_CollagenI: BioMAP Diversity Plus: MyoF Assay for Collagen I Biomarker Activity (AID 2284238). The conditions noted are these: primary human lung fibroblasts. Put shortly:
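Measured by ELISA: Collagen I from human lung fibroblasts 24 h after compound addition, analysed for signal gain with DMSO as baseline; overt toxicity read from SRB staining of parallel cultures at the same time.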

Read-out in test [8]: Collagen III, COL3A1 (gene 1281)
Nature of the test: BSK_MyoF_CollagenIII: BioMAP Diversity Plus: MyoF Assay for Collagen III Biomarker Activity (AID 2284239). To be noted: primary human lung fibroblasts. Put shortly:
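Multiplexed cell assay in lung fibroblasts, harvested at 24 h post-dose. Collagen III detected by ELISA, with positive-direction fitting relative to DMSO vehicle.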

Test [9] can be described thus: TAMU_HCS_1.5hr_SingleDonor1434_Cytotoxicity: Cytotoxicity Assessment using High-content Screening (HCS) Fluorescent Imaging for the Texas A&M University (TAMU) 1.5-hr Human Induced Pluripotent Stem Cell (iPSC)-derived Cardiotoxicity Assay (AID 2284234; active = hit-call score of the fitted dose curve at least 0.9, where 1 is the maximum). The method in brief:
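Human iPSC-derived cardiomyocytes dosed at 0.2, 1, 10, 100 uM final (0.5% DMSO) for 90 min at 37 C. Hoechst 33342-stained nuclei counted by 10x high-content imaging; POD is EC10, a 10% drop in total cell count versus DMSO.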

A short description of test [10]: TAMU_PeakParms_SingleDonor1434_QT: Texas A&M University (TAMU) 1.5-hr Human Induced Pluripotent Stem Cell (iPSC)-derived Cardiomyocytes Calcium (Ca+2) Flux Assay for Cardiotoxicity: QT (decay-rise ratio) (AID 2284235; active = hit-call score of the fitted dose curve at least 0.9, where 1 is the maximum). The method in brief:
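iPSC-derived cardiomyocytes (single donor 1434) dosed at 0.2, 1, 10, 100 uM final in 0.5% DMSO, 90 min at 37C. Ca2+ flux fluorescence decay/rise ratio; EC05 (5% increase versus DMSO) as POD, excluding beat-arrest and severe-notch data.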

Several values for one entry are separate records, joined by “and”; a condition that tells them apart may be missing. Equal values may be shown once. Inconclusive results are not listed. Where a structure was tested more than once in an assay, its records may differ in their call. Activity calls are given as the source filed them. The calls were made as follows, unless noted: active = hit-call score of the fitted dose curve at least 0.9, where 1 is the maximum; inactive = score below 0.9.

Tumor necrosis factor (Homo sapiens), sequence (P01375 whole entry, looked up): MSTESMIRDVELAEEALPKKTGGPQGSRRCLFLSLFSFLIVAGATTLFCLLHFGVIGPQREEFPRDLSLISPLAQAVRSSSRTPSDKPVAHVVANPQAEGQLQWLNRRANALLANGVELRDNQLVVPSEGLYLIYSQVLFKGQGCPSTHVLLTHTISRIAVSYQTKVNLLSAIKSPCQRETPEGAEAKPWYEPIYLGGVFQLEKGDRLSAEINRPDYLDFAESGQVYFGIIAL

Turning to `CCOP(=S)(OCC)Oc1ccc2c(C)c(Cl)c(=O)oc2c1`, the compound was classed as inactive in test [1]. In test [2], the AC50 was 86400 nM (active).

With `CCCSP(=O)(OCC)SCCC`, the compound was called inactive in [3], in [1] and in [2].

Take `COP(=O)(OC)OC(Br)C(Cl)(Cl)Br` (configuration not stated): the AC50 in test [3] is 21.6 µM (active); in test [1], 30.2 µM (active) and 29.5 µM (active); in test [2], 30.4 µM (active) and 22.1 µM (active).

Take `CC(=NC#N)N(C)Cc1ccc(Cl)nc1`: the result in test [4], in test [3], in [1] and in [2] was inactive.

In the case of `CCCCSP(=O)(SCCCC)SCCCC`, in test [3], the compound was classed as inactive. For the same compound, the AC50 in test [1] is 86.4 µM (active) and 68.4 µM (active); in [2], 84.4 µM (active) and 76 µM (active).

For `CSC1=N[C@@](C)(c2ccccc2)C(=O)N1Nc1ccccc1`, the outcome in [1] and in [2] was inactive.

Take `CC[C@H](C)[C@H]1O[C@]2(C=C[C@@H]1C)C[C@@H]1C[C@@H](C/C=C(\C)[C@@H](O[C@H]3C[C@H](OC)[C@@H](O[C@H]4C[C@H](OC)[C@@H](NC)[C@H](C)O4)[C@H](C)O3)[C@@H](C)/C=C/C=C3\CO[C@@H]4[C@H](O)C(C)=C[C@@H](C(=O)O1)[C@]34O)O2`: the AC50 in [4] is 1.76 µM (active); in [3], 3.1 µM (active) and 3.81 µM (active); in test [1], 1.23 µM (active) and 1.7 µM (active); in [2] it was 883 nM (active) and 1.53 µM (active).

On to `CON=C(C(=O)OC)c1ccccc1CON=C(C)c1cccc(C(F)(F)F)c1`, for which the AC50 is 50 µM (active) in test [3], 1.78 µM (active) in test [1] and 929 nM (active) in [2].

For the compound `COP(=O)(OC)C(O)C(Cl)(Cl)Cl` (configuration not stated), the compound was classed as inactive in test [2].

Turning to `CCOP(=O)(NC(C)C)Oc1ccc(SC)c(C)c1` (configuration not stated), the outcome in test [3], in [1] and in test [2] was inactive.

`CCOP(=O)(SC(C)CC)N1CCSC1=O` (configuration not stated): the call in test [2] was inactive.

Turning to `CCOC(=O)CC(SP(=O)(OC)OC)C(=O)OCC` (configuration not stated), the compound was called inactive in test [4], in test [3] and in [2].

`C[N+]1(C)CCCCC1`: the result in test [2] was inactive.

Regarding `CCOP(=S)(Oc1cnc(C(C)(C)C)nc1)OC(C)C` (configuration not stated), the call in test [3], in test [1] and in test [2] was inactive. Further, the AC50 in test [1] is 28 µM (active); in test [2], 22800 nM (active).

For `COP(=O)(NC(C)=O)SC` (configuration not stated), in test [2], the compound was called inactive.

For `CN(C)[C@@H]1C(=O)C(C(N)=O)=C(O)[C@@]2(O)C(=O)C3=C(O)c4c(O)cccc4[C@@](C)(O)[C@H]3[C@H](O)[C@@H]12`, the result in [5], in [6], in [2], in test [7] and in [8] was inactive. Also, the AC50 in [3] was 90 µM (active); in test [1], 76.9 µM (active).

In the case of `CCOP(=S)(OCC)OC(Cl)C(Cl)(Cl)Cl` (configuration not stated), in test [3], the call was inactive. For the same compound, the AC50 was 50 µM (active) and 21.7 µM (active) in test [1]; 50 µM (active) and 28.7 µM (active) in test [2].

`CCOP(=S)(OCC)Oc1ccc([N+](=O)[O-])cc1`: the outcome in test [9] and in [10] was inactive. Moreover, the concentration at half-maximal activity (AC50) in test [2] is 24700 nM (active).

Regarding `CC(C)N(C(=O)SCC(Cl)=C(Cl)Cl)C(C)C`, the AC50 in [4] was 19.3 µM (active). Besides, the compound was classed as inactive in [1] and in test [2].

In the case of `S=C1NCCN1`, the outcome in test [2] was inactive.

`O=[N+]([O-])c1cc(C(F)(F)F)c(Cl)c([N+](=O)[O-])c1Nc1ncc(C(F)(F)F)cc1Cl`: the AC50 is 3.97 µM (active) in [5]; 2.53 µM (active) in [6]; 1.48 µM (active) in [3]; 1.94 µM (active) in test [1]; 740 nM (active) in test [2]; 2.52 µM (active) in test [7]. Further, the AC50 in test [8] was 2.72 µM (active).

Take `CCOP(=S)(OCC)SCCSCC`: the result in test [2] was inactive.

Take `C=C(C)[C@H]1Cc2c(ccc3c2O[C@@H]2COc4cc(OC)c(OC)cc4[C@@H]2C3=O)O1`: the AC50 was 0.01 µM (active) in [9], 0.135 µM (active) in [1] and 17.5 nM (active) in test [2]. Further, the outcome in [10] was inactive.

For `CCOP(=S)(OCC)Oc1cc(C)nc(C(C)C)n1`, the AC50 in [2] was 110 nM (active).

For the compound `CCOP(=O)(OCC)Oc1cc(C)nc(C(C)C)n1`, the compound was classed as inactive in [3], in test [1] and in test [2].

On to `CN1COCN(Cc2cnc(Cl)s2)C1=N[N+](=O)[O-]`, for which the outcome in test [2] was inactive.

Consider `CCCSP(=O)(OCC)Oc1ccc(Br)cc1Cl` (configuration not stated), for which the compound was called inactive in test [1] and in [2].

Regarding `CC1=NNC(=O)N(/N=C/c2cccnc2)C1`, the compound was called inactive in test [1] and in [2].
